# Reference: PubChem BioAssay (NCI)
# About 83,000 compounds went through this panel and 20% of them were active in at least one assay; those are over-represented in the sample as a whole.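 For each line, cells grew in 96-well plates with the test compound present at a single concentration for 48 hours.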 Unmarked numbers belong to inactive results. The source made the active and inactive calls. Rule for the calls: active = growth percent below 10; inactive = the rest.
# System: SF-539 CNS
# Experiment: NCI-60 one-dose screen, 48 h (100 = growth as untreated, 0 = no growth, -100 = all killed)
# Conditions: 10 µM unless noted
row,Structure (SMILES),growth
1,CN1CCN(Cc2ccc(NC(=O)c3cncc(C#Cc4cnc5ccc(NCCCO)nn45)c3)cc2C(F)(F)F)CC1,-78.1% (active)
2,COC(=O)c1[nH]nc2c1C1(C(=O)N(C)c3ccccc31)C(C#N)=C(N)O2 (stereo not drawn),96.5%
3,O=C(Cn1cc(-c2ccccc2)nn1)Nc1nc(-c2ccc(Cl)cc2)cs1,108%
4,COc1cc(OC)c(S(N)(=O)=O)cc1C(C)=O,101%
5,COc1ccccc1N1CCN(C2=CC(=O)C(C)=C(C)C2=O)CC1,100%
6,NC(N)=Nc1ccc(Oc2cccc(Nc3ccc(Br)c(C(F)(F)F)c3)c2)cn1,-50.3% (active)
7,Cn1ccnc1C(=O)/C=C/c1ccc(CNC(=O)c2ccc(F)cc2)cc1,-20% (active)
8,Cc1c(Cl)cccc1S(=O)(=O)Nc1ccc2c(c1)C(=O)N(C1CCC(=O)NC1=O)C2=O (stereo not drawn),102%
9,NS(=O)(=O)c1ccc(-n2cc(-c3cccc(NC(=O)c4ccc(N5CCOCC5)c(C(F)(F)F)c4)c3)nn2)cc1,42.7%
10,CCc1cccc2c3c(sc12)C(c1ccc(OC)cc1)C(C#N)=C(/N=C/c1ccc(Cl)cc1)O3 (stereo not drawn),1.2% (active)
11,Nc1ncc(-c2ccc3ncnc(N4CCc5cc(F)c(F)cc54)c3c2)cn1,18.9%
12,COc1c(N2CC3CCCNC3C2)c(F)cc2c(=O)c(C(=O)N/N=C/c3ccc(Br)cc3)cn(C3CC3)c12 (stereo not drawn),72.7%
13,O=C(NNc1nc2cc(F)c(F)cc2n2c(CN3CC4CNCC4C3)ccc12)c1ncccn1 (stereo not drawn),6.72% (active)
